Compound: C#CCNC(=O)CCSSCCC(=O)NCCc1ccc(C=O)c(C=O)c1
Assay: lysine labeling ratio R10:1 (500 µM / 50 µM probe), SILAC-ABPP in living cells; higher = lower intrinsic lysine reactivity toward the probe, active = 2 or less
Conditions: HeLa; probe concentrations 500 vs 50 µM
Summary of the method: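 Forward and reverse SILAC label swaps were used with living light and heavy HeLa cells in PBS at room temperature, which were given an alkyne-tagged, disulfide-linked lysine probe at 50 µM or 500 µM. R is the per-lysine filtered median high-probe/low-probe MS1 peptide ratio, with the median then taken across both swap directions. Values are limited to 20.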

Chain of UniProt P52272 (P52272 whole entry): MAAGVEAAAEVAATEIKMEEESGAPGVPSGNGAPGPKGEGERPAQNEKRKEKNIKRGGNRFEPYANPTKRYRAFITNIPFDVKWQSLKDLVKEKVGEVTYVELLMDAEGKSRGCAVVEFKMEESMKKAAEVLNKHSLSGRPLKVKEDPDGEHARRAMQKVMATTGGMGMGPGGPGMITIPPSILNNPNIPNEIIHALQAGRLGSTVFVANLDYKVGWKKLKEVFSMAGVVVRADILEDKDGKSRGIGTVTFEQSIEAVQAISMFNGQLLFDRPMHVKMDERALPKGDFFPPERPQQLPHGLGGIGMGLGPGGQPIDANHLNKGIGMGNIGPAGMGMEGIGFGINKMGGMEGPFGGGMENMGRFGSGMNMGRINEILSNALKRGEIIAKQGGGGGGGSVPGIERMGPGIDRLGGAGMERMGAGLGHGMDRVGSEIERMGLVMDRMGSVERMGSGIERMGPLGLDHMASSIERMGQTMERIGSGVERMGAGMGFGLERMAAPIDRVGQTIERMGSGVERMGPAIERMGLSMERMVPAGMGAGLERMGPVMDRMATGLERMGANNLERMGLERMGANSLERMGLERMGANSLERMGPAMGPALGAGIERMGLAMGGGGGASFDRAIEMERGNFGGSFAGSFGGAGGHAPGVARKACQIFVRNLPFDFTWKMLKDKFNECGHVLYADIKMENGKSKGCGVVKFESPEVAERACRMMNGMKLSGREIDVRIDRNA
Chain of UniProt P26038 (P26038 whole entry): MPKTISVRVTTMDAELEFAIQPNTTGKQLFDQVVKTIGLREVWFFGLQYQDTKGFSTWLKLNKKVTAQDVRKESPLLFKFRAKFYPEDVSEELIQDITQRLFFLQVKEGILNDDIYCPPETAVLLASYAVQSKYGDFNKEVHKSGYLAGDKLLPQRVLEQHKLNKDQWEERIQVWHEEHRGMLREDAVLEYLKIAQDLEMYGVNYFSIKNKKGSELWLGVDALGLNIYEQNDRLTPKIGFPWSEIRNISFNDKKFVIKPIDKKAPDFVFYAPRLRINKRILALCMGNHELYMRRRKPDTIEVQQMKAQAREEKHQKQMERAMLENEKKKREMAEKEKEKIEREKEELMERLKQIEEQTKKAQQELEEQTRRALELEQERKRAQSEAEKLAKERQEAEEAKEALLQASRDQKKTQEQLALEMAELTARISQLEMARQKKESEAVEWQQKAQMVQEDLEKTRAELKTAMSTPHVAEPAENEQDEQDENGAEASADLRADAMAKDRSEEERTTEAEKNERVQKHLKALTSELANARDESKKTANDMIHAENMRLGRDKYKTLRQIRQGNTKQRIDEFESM
Chain of UniProt Q14980 (Q14980 whole entry): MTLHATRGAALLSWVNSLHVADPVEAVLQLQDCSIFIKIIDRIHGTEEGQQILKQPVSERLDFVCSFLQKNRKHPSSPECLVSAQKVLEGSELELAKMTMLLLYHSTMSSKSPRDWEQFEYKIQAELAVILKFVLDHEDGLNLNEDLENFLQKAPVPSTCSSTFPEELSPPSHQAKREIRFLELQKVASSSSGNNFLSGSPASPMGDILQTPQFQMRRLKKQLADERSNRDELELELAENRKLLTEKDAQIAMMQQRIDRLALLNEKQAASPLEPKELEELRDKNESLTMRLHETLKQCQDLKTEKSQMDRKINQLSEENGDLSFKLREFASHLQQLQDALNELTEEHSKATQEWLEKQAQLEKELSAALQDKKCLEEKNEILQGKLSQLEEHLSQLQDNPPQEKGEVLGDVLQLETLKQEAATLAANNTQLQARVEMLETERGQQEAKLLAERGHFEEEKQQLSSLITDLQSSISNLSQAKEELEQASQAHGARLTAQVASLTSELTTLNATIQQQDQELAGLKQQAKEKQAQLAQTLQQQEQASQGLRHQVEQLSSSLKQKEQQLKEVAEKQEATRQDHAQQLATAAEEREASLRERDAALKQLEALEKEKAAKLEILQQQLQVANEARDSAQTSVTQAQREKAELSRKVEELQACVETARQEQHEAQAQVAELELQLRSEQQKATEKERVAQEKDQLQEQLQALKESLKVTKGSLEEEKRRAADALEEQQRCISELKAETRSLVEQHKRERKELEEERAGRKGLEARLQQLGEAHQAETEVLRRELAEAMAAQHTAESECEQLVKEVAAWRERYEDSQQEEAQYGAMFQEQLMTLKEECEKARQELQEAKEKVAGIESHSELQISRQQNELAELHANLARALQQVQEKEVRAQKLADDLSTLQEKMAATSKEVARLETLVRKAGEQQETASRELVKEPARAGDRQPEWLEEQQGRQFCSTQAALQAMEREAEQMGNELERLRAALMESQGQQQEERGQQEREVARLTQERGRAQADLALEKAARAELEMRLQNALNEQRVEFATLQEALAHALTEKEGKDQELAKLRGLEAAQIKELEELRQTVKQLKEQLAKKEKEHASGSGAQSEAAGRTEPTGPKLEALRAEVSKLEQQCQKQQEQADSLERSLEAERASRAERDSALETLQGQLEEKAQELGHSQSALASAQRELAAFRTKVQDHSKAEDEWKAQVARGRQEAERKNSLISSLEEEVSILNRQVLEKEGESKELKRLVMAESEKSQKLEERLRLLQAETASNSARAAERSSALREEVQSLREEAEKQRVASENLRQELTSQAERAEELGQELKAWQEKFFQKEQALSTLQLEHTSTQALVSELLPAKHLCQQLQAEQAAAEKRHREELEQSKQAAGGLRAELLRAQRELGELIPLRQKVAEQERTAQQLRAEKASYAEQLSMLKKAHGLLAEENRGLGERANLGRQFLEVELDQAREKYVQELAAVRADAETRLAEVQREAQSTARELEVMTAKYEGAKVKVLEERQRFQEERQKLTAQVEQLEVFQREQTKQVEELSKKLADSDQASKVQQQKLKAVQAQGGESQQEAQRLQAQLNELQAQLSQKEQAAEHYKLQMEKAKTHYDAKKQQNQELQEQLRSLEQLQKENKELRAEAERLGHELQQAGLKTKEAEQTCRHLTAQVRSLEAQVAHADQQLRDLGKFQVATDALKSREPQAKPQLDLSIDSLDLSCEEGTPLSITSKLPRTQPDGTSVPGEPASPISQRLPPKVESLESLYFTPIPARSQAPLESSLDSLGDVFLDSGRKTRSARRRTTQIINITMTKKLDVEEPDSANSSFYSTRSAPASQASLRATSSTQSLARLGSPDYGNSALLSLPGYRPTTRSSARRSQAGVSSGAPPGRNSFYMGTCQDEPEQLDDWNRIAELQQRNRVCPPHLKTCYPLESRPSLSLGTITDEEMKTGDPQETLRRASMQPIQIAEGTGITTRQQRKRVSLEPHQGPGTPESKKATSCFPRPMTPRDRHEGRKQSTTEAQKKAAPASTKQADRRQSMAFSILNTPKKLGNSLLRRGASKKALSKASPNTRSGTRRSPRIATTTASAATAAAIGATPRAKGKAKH
Chain of UniProt P01130 (P01130 whole entry): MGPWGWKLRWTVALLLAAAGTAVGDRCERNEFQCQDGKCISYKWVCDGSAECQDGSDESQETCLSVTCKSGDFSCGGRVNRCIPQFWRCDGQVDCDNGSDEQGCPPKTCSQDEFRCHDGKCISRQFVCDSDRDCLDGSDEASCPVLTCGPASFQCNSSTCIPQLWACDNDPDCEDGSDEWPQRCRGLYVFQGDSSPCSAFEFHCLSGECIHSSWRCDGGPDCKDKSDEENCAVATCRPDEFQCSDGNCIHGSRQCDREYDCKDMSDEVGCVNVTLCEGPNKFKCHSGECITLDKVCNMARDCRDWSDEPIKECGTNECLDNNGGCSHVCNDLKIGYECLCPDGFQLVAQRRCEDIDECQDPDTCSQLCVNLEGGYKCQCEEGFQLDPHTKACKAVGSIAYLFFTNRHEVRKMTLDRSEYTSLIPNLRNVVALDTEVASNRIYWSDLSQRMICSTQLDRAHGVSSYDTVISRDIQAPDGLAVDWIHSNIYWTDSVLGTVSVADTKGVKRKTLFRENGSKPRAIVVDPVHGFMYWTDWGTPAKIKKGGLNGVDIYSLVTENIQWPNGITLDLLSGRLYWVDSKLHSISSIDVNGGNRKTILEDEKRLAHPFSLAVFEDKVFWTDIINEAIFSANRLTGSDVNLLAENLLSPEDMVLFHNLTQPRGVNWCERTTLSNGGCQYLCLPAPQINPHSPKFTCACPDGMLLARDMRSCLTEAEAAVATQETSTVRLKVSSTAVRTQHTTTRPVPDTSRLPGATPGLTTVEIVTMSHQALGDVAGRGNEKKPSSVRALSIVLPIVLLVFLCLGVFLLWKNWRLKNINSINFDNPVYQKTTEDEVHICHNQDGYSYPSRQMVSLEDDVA
Chain of UniProt Q00839 (Q00839 whole entry): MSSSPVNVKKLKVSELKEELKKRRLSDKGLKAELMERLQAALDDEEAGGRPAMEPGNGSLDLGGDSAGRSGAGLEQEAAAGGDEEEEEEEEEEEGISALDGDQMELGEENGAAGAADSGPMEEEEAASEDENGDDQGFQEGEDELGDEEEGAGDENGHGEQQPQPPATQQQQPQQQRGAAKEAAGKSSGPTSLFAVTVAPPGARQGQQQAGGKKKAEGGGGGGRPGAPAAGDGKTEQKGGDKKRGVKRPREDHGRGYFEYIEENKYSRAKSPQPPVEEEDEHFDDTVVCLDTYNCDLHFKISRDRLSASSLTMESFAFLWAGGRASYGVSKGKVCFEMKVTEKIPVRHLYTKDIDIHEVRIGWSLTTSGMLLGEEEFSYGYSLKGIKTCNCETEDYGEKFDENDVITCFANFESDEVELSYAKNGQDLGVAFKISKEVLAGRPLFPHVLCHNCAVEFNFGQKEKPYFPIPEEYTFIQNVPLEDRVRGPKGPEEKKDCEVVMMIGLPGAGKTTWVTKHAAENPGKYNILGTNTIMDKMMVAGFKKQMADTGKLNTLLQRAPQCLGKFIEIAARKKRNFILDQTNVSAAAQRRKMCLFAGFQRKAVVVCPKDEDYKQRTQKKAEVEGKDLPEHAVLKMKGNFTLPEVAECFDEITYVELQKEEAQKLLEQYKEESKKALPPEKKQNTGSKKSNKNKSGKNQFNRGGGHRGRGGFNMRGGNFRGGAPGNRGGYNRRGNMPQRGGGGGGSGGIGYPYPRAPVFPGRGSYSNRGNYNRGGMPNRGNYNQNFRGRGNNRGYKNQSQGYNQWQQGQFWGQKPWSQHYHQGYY

Row | Target | lysine labeling ratio R10:1
1 | UniProt P05787 (lysine site: K8) | 5.03 (inactive)
2 | ANXA3 (lysine site: K263) (UniProt P12429) | 1.92 (active)
3 | UniProt O60462 (lysine site: K499) | 1.47 (active)
4 | FAT4 (lysine site: K1809) (UniProt Q6V0I7) | 1.9 (active)
5 | PABPC1 (lysine site: K512) (UniProt P11940) | 3.06 (inactive)
6 | PRDX6 (lysine site: K63) (UniProt P30041) | 2.85 (inactive)
7 | CS (lysine site: K76) (UniProt O75390) | 5.03 (inactive)
8 | MYH9 (lysine site: K1835) (UniProt P35579) | 1.11 (active)
9 | UniProt P14618 (lysine site: K270) | 1.75 (active)
10 | LDLR (lysine site: K596) (UniProt P01130) | 1.28 (active)
11 | MSN (lysine site: K391) (UniProt P26038) | 1.79 (active)
12 | RUVBL2 (lysine site: K427) (UniProt Q9Y230) | 2.02 (inactive)
13 | NUMA1 (lysine site: K284) (UniProt Q14980) | 2 (active)
14 | ECE1 (lysine site: K401) (UniProt P42892) | 2.77 (inactive)
15 | DSG2 (lysine site: K562) (UniProt Q14126) | 6.57 (inactive)
16 | TGFBR3 (lysine site: K672) (UniProt Q03167) | 0.83 (active)
17 | TPM4 (lysine site: K44) (UniProt P67936) | 1.15 (active)
18 | NOTCH1 (lysine site: K185) (UniProt P46531) | 1.8 (active)
19 | UniProt Q15149 (lysine site: K1923) | 1.36 (active)
20 | TLN1 (lysine site: K1171) (UniProt Q9Y490) | 1.76 (active)

Row | Target | lysine labeling ratio R10:1
21 | UniProt Q15149 (lysine site: K4205) | 1.51 (active)
22 | COL5A1 (lysine site: K605) (UniProt P20908) | 2.05 (inactive)
23 | CLTA (lysine site: K242) (UniProt P09496) | 5.68 (inactive)
24 | EEF1G (lysine site: K243) (UniProt P26641) | 1.4 (active)
25 | HNRNPM (lysine site: K69) (UniProt P52272) | 3.38 (inactive)
26 | HSP90B1 (lysine site: K683) (UniProt P14625) | 4.36 (inactive)
27 | RPS5 (lysine site: K63) (UniProt P46782) | 3.35 (inactive)
28 | KTN1 (lysine site: K559) (UniProt Q86UP2) | 1.4 (active)
29 | UniProt Q9UHN6 (lysine site: K846) | 1.51 (active)
30 | C3 (lysine site: K692) (UniProt P01024) | 7.71 (inactive)
31 | UniProt P62195 (lysine site: K55) | 2.19 (inactive)
32 | HNRNPU (lysine site: K609) (UniProt Q00839) | 1.53 (active)
33 | MET (lysine site: K189) (UniProt P08581) | 3.58 (inactive)
34 | HNRNPM (lysine site: K242) (UniProt P52272) | 1.67 (active)
35 | ITGB5 (lysine site: K519) (UniProt P18084) | 0.882 (active)
36 | EGFR (lysine site: K325) (UniProt P00533) | 5.84 (inactive)
37 | CCT4 (lysine site: K531) (UniProt P50991) | 3.03 (inactive)
38 | RER1 (lysine site: K181) (UniProt O15258) | 7.46 (inactive)
39 | MSN (lysine site: K79) (UniProt P26038) | 2.55 (inactive)
40 | PDCD6IP (lysine site: K690) (UniProt Q8WUM4) | 2.89 (inactive)

Reference: the supplement of paper PMC11001985
